An excerpt weighted towards active compounds, which were near 21% of everything screened.
ELG1 DNA repair – blocks ELG1-dependent DNA repair in HEK293T cells; HEK293T ELG1-luciferase reporter, luminescence, 16 h; DNA damage induced by 5-fluorouridine; Potency, µM (series often up to 46.1 µM), usual class: inhibitors; 330,000 compounds, 2.3% hits; AID 504467; also: nearly all actives have a fitted effect of over 55% in size
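5-Fluorouridine DNA damage + compound/DMSO, 2,000 cells/well, 16 h, 37 °C/5% CO2. ONE-Glo, 30 min RT, luminescence. Readout = decrease in reporter signal.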
DT40 TDP1 no CPT – qHTS for Inhibitors of human tyrosyl-DNA phosphodiesterase 1 (TDP1): qHTS in cells in absence of CPT; AID 686978, 2013; Potency, µM (series often up to 46.2 µM), hits mostly inhibitors; 420,000 compounds, 15% hits; DT40 Tdp1-/- hTDP1 cells, no CPT, ATP luminescence, 48 h; also: nearly all actives have a fitted effect of over 55% in size
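Growth of hTDP1-complemented DT40 Tdp1-knockout cells is measured by ATP luminescence after at least 48 hr compound exposure at 37 °C, with DMSO substituting for the 20 nM CPT used in the parallel screen.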
Gal4-VP16 FLuc – counter-screen for ROR gamma inhibitors: Gal4-VP16 reporter. Drosophila S2 Gal4-VP16 UAS-luciferase, luminescence, 20 h. Potency, µM (titrated, usually from 53.6 µM), usual class: inhibitors. 310,000 compounds, 3.5% hits. AID 2546;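 also: Gal4-VP16 expression switched on by copper sulfate through the metallothionein promoter; nearly all actives have a fitted effect of over 50% in size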
TDP1 cell CPT – DT40-hTDP1 cell growth loss with CPT; 420,000 compounds, 12% hits; AID 686979; chicken DT40 Tdp1-/-;hTDP1 cells + 20 nM CPT, ATP luminescence, 48 h; Potency, µM (series often up to 46.2 µM), hits mostly inhibitors; also: nearly all actives have a fitted effect of over 55% in size
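Chicken DT40 Tdp1-/- cells complemented with human TDP1, 400 cells/well, exposed to compounds plus 20 nM camptothecin for at least 48 h at 37 C; viability read as ATP content by CellTiter-Glo luminescence.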
RORg inh – blocks mouse ROR gamma transcriptional activity | Potency, µM (series often up to 53.6 µM), most hits filed as inhibitors | Drosophila S2 Gal4-RORgamma UAS-luciferase reporter, 20 h | P51450 | 310,000 compounds, 5.4% hits; also: nearly all actives have a fitted effect of over 60% in size
Target sequence (P51450 whole entry, looked up, the tested form may be a part): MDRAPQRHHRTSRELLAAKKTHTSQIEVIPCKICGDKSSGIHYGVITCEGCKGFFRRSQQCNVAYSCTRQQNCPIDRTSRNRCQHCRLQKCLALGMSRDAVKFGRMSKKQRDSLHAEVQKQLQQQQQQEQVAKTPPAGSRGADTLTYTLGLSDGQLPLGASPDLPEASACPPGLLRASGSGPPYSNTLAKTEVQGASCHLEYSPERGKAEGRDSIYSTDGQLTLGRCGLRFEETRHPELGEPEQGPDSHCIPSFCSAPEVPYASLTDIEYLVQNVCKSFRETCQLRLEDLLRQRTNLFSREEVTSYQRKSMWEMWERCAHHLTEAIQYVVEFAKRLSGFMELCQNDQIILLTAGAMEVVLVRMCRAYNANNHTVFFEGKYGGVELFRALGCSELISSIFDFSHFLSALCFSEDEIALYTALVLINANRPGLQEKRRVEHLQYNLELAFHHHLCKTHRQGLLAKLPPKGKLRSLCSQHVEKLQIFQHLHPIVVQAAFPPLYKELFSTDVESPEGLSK
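ROR gamma transcriptional activity was tracked as Gal4-UAS luciferase output in stably transfected Drosophila Schneider cells, with compound added 1 hr before 700 uM copper sulfate induction and a 20 hr ambient-temperature incubation.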
IL1B secr inh – blocks inflammasome-driven IL-1 beta release; THP-1 LPS/ATP IL-1B secretion, AlphaLISA, 16 h; active compounds read low; activity change, % at 57.5 µM; 360,000 compounds, 4.7% hits; in the data active = activity change below about -50%; inconclusive = mostly about -30% to -49%
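THP-1 cells pretreated 1 hr with compounds (up to 57.5 uM final), then stimulated with LPS (250 ng/mL final) plus ATP (1.25 mM final); secreted IL-1B measured by AlphaLISA after 16 hr, decreased signal indicating inhibition.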
Of the large screens only hits and unclear results are named; the others gave an inactive call. Unless noted, calls follow the shape of the dose curve; as a rule, active = well fitted curve in the direction sought with a large enough effect; inconclusive = small, poorly fitted or top-dose-only effect, or another doubt; inactive = no such curve, though single readings can be large; an effect the other way counts as inactive or inconclusive.

Cc1cccc(OCCSc2nc3c([nH]2)c(=N)ncn3Cc2ccccc2)c1	ELG1 DNA repair inconclusive, DT40 TDP1 no CPT 16µM, TDP1 cell CPT 21µM, RORg inh inconclusive
Cc1[nH]n(-c2ccc([N+](=O)[O-])cc2)c(=O)c1C=NCC1CCCO1 (stereo not drawn)	ELG1 DNA repair inconclusive, DT40 TDP1 no CPT 10.3µM, TDP1 cell CPT 10.3µM
Nc1nc2c(ncn2[C@@H]2O[C@H](CNCc3ccc(Oc4cc(-n5cccn5)ncn4)cc3)[C@@H](O)[C@H]2O)c(=O)[nH]1	none (no result: ELG1 DNA repair, Gal4-VP16 FLuc, RORg inh)
CCn1c(=O)cc(OCC(=O)N2CCN(c3ccc(F)cc3)CC2)c2ccccc21	ELG1 DNA repair inconclusive, DT40 TDP1 no CPT 15µM, TDP1 cell CPT 23µM
C[C@H](CO)N1C[C@H](C)[C@H](CN(C)Cc2cncnc2)Oc2ncc(C#CC3(O)CCCC3)cc2C1=O	none (no result: ELG1 DNA repair, Gal4-VP16 FLuc, RORg inh)
O=C(NC(=S)N1CCc2ccccc21)c1ccc(Br)o1	DT40 TDP1 no CPT 5.2µM, Gal4-VP16 FLuc 0.32µM, TDP1 cell CPT 2.9µM, RORg inh 0.25µM
CCOC(=O)c1sc2nc(CSc3ccccc3)nc(N3CCC(C(N)=O)CC3)c2c1C	ELG1 DNA repair 18µM, DT40 TDP1 no CPT 23µM, TDP1 cell CPT inconclusive, IL1B secr inh -116
CO[C@@H]1CN(C)C(=O)c2cc(NC(=O)NC3CCCCC3)ccc2OC[C@@H](C)N(CCc2ccccc2)C[C@@H]1C	DT40 TDP1 no CPT inconclusive, TDP1 cell CPT 16µM (no result: ELG1 DNA repair, Gal4-VP16 FLuc, RORg inh)
Cc1ccc(CNC(=O)CN2C(=O)c3ccccc3S2(=O)=O)cc1	none
CC(C)n1nnnc1C1c2ccccc2C(=O)N1Cc1cccnc1 (stereo not drawn)	none (no result: ELG1 DNA repair, Gal4-VP16 FLuc, RORg inh)
COc1ccc2c(c1)O[C@@H](c1ccc3c(c1)OCO3)[C@H](OC(=O)Nc1ccc(C)c(Br)c1)C2=O	none (no result: ELG1 DNA repair, DT40 TDP1 no CPT, TDP1 cell CPT, IL1B secr inh)
CCC[C@@H]1CC2=CC(=O)CC[C@]2(C)[C@H]2CC[C@@]3(C)[C@@H](CC[C@@]34CCC(=O)O4)[C@H]12	none (no result: ELG1 DNA repair, DT40 TDP1 no CPT, TDP1 cell CPT, IL1B secr inh)
CCn1c(SCc2nc(-c3ccc(Cl)cc3)no2)nnc1-c1ccco1	DT40 TDP1 no CPT 21µM, TDP1 cell CPT inconclusive, RORg inh inconclusive, IL1B secr inh inconclusive
CCOC1=C2[C@H](c3ccccc3)N(S(=O)(=O)c3ccc(C)cc3)C(C(C)(C)C)[C@H]2C(C#N)(C#N)C(C#N)(C#N)C1 (stereo partly drawn)	DT40 TDP1 no CPT 2.1µM, TDP1 cell CPT 2.1µM, IL1B secr inh -64 (no result: ELG1 DNA repair, Gal4-VP16 FLuc, RORg inh)
Brc1ccc(OCc2nc(-c3ccccn3)n[nH]2)cc1	DT40 TDP1 no CPT 15µM, Gal4-VP16 FLuc inconclusive, TDP1 cell CPT inconclusive, RORg inh 14µM
NS(=O)(=O)c1ccc(CCNCc2cc(Br)ccc2OCc2ccccc2)cc1	DT40 TDP1 no CPT 11.6µM, Gal4-VP16 FLuc 15.8µM, TDP1 cell CPT 14.6µM, RORg inh inconclusive, IL1B secr inh -54.0
CC1CC(C)CN(S(=O)(=O)c2ccc(C(=O)Nc3sccc3C(N)=O)cc2)C1 (stereo not drawn)	ELG1 DNA repair inconclusive, DT40 TDP1 no CPT 21µM, Gal4-VP16 FLuc inconclusive, TDP1 cell CPT 18µM
COCCCNc1nc2c(S(=O)(=O)c3ccccc3)nnn2c2ccc(Cl)cc12	none (no result: ELG1 DNA repair, Gal4-VP16 FLuc, RORg inh, IL1B secr inh)
O=C(NC(=S)N1CCN(C/C=C/c2ccccc2)CC1)c1ccc(F)cc1	ELG1 DNA repair 10µM, DT40 TDP1 no CPT inconclusive, Gal4-VP16 FLuc 0.63µM, TDP1 cell CPT inconclusive, RORg inh 0.28µM
C[C@@H]1C=C(C(=O)NCc2nc3ccccc3[nH]2)O[C@H](OCc2ccc(CO)cc2)C1	DT40 TDP1 no CPT inconclusive, TDP1 cell CPT 16µM
COc1ccccc1NC(=O)COC(=O)Cn1c(C)csc1=O	DT40 TDP1 no CPT inconclusive (no result: ELG1 DNA repair, Gal4-VP16 FLuc, RORg inh)
COc1ccccc1NC(=O)N1CCN(c2nnc(C)c3c(C)n(-c4ccc(Cl)cc4)nc23)CC1	none (no result: ELG1 DNA repair, Gal4-VP16 FLuc, RORg inh, IL1B secr inh)
CCOC(=O)c1ccc(CN(Cc2ccc(C)cc2)S(=O)(=O)c2ccc(NC(C)=O)cc2)cc1	DT40 TDP1 no CPT 14.6µM, TDP1 cell CPT inconclusive (no result: ELG1 DNA repair, Gal4-VP16 FLuc, RORg inh, IL1B secr inh)
CCCCNC(=O)CSc1nnc(-c2cccc(S(=O)(=O)N3CCOCC3)c2)o1	IL1B secr inh inconclusive (no result: Gal4-VP16 FLuc, RORg inh)
COc1ccc(CNC(=O)c2cc(-c3ccc(OC)c(OC)c3)on2)cc1	none
